Calls of active or inactive are those of the source. Rule for the calls: active = hit-call score of the fitted dose curve at least 0.9, where 1 is the maximum; inactive = score below 0.9.
test: ATG_M_19_CIS: Attagene CIS-FACTORIAL HepG2 Assay for M19 Transcription Factor (Internal Marker) (AID 2282939); details: HepG2 Attagene CIS-FACTORIAL M19 internal marker reporter; actives raise or lower the signal
Protocol: ATG_CIS is a cell-based, multiplexed-readout assay that uses HepG2, a human liver cell line, with measurements taken at 24 hours after chemical dosing in a 24-well plate.ATG_M_19_CIS is one of 52 assay component(s) measured or calculated from the ATG_CIS assay. It is designed to make measurements of mRNA induction, a form of inducible reporter, as detected with fluorescence intensity signals by Reverse transcription polymerase chain reaction (RT-PCR) and Capillary electrophoresis technology.Data from the assay component ATG_M_19_CIS was analyzed into 1 assay endpoint. This assay endpoint, ATG_M_19_CIS, was analyzed with bidirectional fitting relative to DMSO as the negative control and baseline of activity. Using a type of inducible reporter, measures of mRNA for gain or loss-of-signal activity can be used to understand the background control at the transcription factor-level as they relate to the gene . Furthermore, this assay endpoint can be referred to as a secondary readout, because this assay has produced multiple assay endpoints where this one serves a background control function. To generalize the intended target to other relatable targets, this assay endpoint is annotated to the background measurement intended target family, where the subfamily is internal marker.
Human liver HepG2 cells are transiently transfected with multiple reporter transcription units (MRTUs) in 6-well plates using FuGene 6 reagent (Roche; 3 ml FuGene/1 mg DNA). The MRTU constructs are regulated by a cis-regulating element (promoter). […] A major difference between the CIS and TRANS system is that in CIS activities of endogenous TFs are measured, whereas the TRANS assay evaluates changes in activities of exogenous, chimeric NR-Gal4 proteins. […] At the end of 24 hour incubation, total RNA was isolated using TriZol reagent (Invitrogen). The isolated RNA is then reverse-transcribed using oligo(dT) primer and Mo-MLV reverse transcriptase (Invitrogen) with DNAse I (Ambion) treatment for 30 min. The one-tenth of the produced cDNA was amplified by PCR using Taq DNA polymerase (Invitrogen) and two reporter sequence-specific primers. The PCR products were fluorescently labeled by primer extension with 6-arboxyfluorescein (6-FAM) 5'-labeled reporter sequence-specific primer (2 min at 95 C, 20 s at 68 C and 10 min at 72 C) and these products were digested with 5U of HpaI (New England Biolabs) for 2h at 37 C. The fragments were purified using Qiaquick PCR columns (Qiagen), analyzed on an ABI 3130xL genetic analyzer (Applied Biosystems) with peak positions identified by using a set of X-rhodamine (ROX)-labeled MapMarker1000 molecular weight standards (BioVentures). The raw capillary electrophoresis data was processed using Attagraph software (Attagene).

outcome, inactive:
CC/C=C\CCO
CCc1cc(C(N)=S)ccn1
Nc1ccc(S(=O)(=O)Nc2cnc3ccccc3n2)cc1
C1=CCC=C1
CC(=O)Nc1c(I)c(NC(C)=O)c(I)c(C(=O)O)c1I
O=C(O)c1cc(Cl)cc(Cl)c1O
CCC(C)C1N=C(C)C(C)S1 (stereo not given)
CCCCCCCCCCCCCCCCCC[N+](C)(C)C
C=C(C)C(=O)OCCCCCC
O=C(O)Cc1c[nH]c2ccccc12
CNC[C@H](O)[C@@H](O)[C@H](O)[C@H](O)CO
C[C@H]1C[C@H]2[C@@H]3CCC4=CC(=O)C=C[C@]4(C)[C@@]3(F)[C@@H](O)C[C@]2(C)[C@@]1(O)C(=O)CO
CC1=CCCC(C)(C)C12CCC(C)O2 (stereo not given)
Cc1cc2nc3c(=O)[nH]c(=O)nc-3n(C[C@H](O)[C@H](O)[C@H](O)CO)c2cc1C
CC/C=C\CCCCCO
CC1=C(CC(=O)O)c2cc(F)ccc2/C1=C\c1ccc(S(C)=O)cc1 (stereo not given)
CC(=O)OC(C)(C)Cc1ccccc1
Oc1ccc(Oc2ccccc2)cc1
CC(O)(P(=O)(O)O)P(=O)(O)O
CCCCCC1CCCC(=O)O1 (stereo not given)
CCCCCCC(O)CCCCCCCCCCC(=O)OC (stereo not given)
CCCCCCCC#N
Cc1cc(O)cc(C)c1Cl
O=[N+]([O-])c1ccc2nc[nH]c2c1
COC(=O)c1ccccc1
Nc1nnc(-c2ccc([N+](=O)[O-])o2)o1
Brc1ccc(Oc2ccc(Br)cc2)cc1
O=[N+]([O-])c1ccccc1C(F)(F)F
CCCCCCOC(=O)CCCCCCCC(=O)OCCCCCC
F[B-](F)(F)F
O=C(Oc1ccccc1)c1ccccc1
CCCCC(CC)COC(=O)CS (stereo not given)
CN(C)CCCN1c2ccccc2CCc2ccc(Cl)cc21
COC(OC)C(C)c1ccccc1 (stereo not given)
NC(=O)c1ccc([N+](=O)[O-])cc1Cl
CN(C)Cc1cc(C(C)(C)C)c(O)c(C(C)(C)C)c1
CN(C)N=Nc1ccccc1
O=C(CC(C(=O)OC1CCCCC1)S(=O)(=O)O)OC1CCCCC1 (stereo not given)
CC(C)CC(=O)CC(C)C
C=C(C)C(=O)OCC1CCCO1 (stereo not given)
